This is an account of results in PubChem BioAssay AID1851 (National Center for Advancing Translational Sciences (NCATS), 2009).

Screen size: about 16,000 compounds; about 5,800 (36%) were called active. About 23% were inconclusive and are not listed. Some of the results follow. Values without a mark were called inactive. Calls come from the whole dose curve; as a rule, active = well fitted curve in the direction sought with a large enough effect; inconclusive = small, poorly fitted or top-dose-only effect, or effect the other way; inactive = no such curve, though single readings can be large or run the other way.
% is set by controls: 0 for no effect and ±100 for the full control effect.

Cytochrome P450 2C19 (Homo sapiens), sequence (P33261 whole entry, looked up): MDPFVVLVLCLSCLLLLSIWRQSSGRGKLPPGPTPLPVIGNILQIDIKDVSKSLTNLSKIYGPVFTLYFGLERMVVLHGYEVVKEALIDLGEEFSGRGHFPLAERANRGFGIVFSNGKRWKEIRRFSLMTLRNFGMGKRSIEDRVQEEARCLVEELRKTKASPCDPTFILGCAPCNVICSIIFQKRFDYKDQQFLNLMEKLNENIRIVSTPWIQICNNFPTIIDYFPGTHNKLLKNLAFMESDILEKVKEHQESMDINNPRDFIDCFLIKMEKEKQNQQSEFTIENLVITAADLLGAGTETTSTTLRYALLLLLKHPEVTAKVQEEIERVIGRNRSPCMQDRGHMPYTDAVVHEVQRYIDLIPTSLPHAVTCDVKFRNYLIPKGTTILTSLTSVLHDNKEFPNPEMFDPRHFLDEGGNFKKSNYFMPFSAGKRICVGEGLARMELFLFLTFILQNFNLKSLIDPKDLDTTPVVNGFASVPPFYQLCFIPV

The experiment has as its target Cytochrome P450 2C19 (Homo sapiens) (UniProt P33261). As to the kind of experiment: Cytochrome panel assay with activity outcomes. The settings on record: recombinant CYP, pro-luciferin dealkylation, luminescence, p450-cyp2c19; series mostly up to 57.1 µM; activity, negative = inhibition: at the top concentration.
The AC50 is the concentration giving half of the maximal activity seen. `C[C@@H](C(=O)Nc1ccc2ccccc2c1)[C@H]1C[C@]1(C)[C@H](NP(=O)(c1ccccc1)c1ccccc1)c1ccccc1`: the AC50 is 10 µM (active).

In the case of `Cc1ccc2[nH]c3c(N4CCc5ccccc5C4)ncnc3c2c1`, the half-maximal activity concentration (AC50) was 1.58 µM (active).

Take `CCOC(=O)C1C(=O)C=C(c2ccc(NS(C)(=O)=O)cc2)CC1c1ccco1` (centres undefined): the AC50 is 14.1 µM (active).

Regarding `COc1ccccc1CC(=O)Nc1cc2oc3ccccc3c2cc1OC`, the AC50 is 6.31 µM (active).

For `COc1cc(-c2nnc(SCC3(c4ccccc4)OCCO3)o2)cc(OC)c1OC`, the AC50 was 1.12 µM (active).

With `COc1cccc(-c2[nH]nc3c2C(c2ccc(C)o2)C(C#N)=C(N)O3)c1` (centres undefined), the AC50 was 1.78 µM (active).

For `CCOC(=O)c1ccc(NC(=O)Nc2ccc3c4c(cccc24)C(=O)N3CC)cc1`, the AC50 is 11.2 µM (active).

As for `CCC[C@@H]1O[C@@H]2C[C@@H]3[C@H]4CCC5=CC(=O)C=C[C@@]5(C)[C@H]4[C@H](O)C[C@@]3(C)[C@@]2(C(=O)CO)O1`, the activity, negative = inhibition was -18.8% [at 25.6 µM].

For the molecule `COc1cc(O)c2c(O)c3c(c4c2c1[C@@]1(C4)C(C)=CCCC1(C)C)[C@H](O)[C@@]1(O)CC(=O)C(C(N)=O)=C(O)[C@]1(O)C3=O`, the AC50 was 2.51 µM (active).

`COc1ccc(CNc2cc(-c3cccnc3)ncn2)c(OC)c1`: the “activity, negative = inhibition” value was -41.7%.

Regarding `CC(C)[C@@H]1NC(=O)[C@H](CCCCN)NC(=O)[C@H](Cc2c[nH]c3ccccc23)NC(=O)[C@H](Cc2ccc(O)cc2)NC(=O)[C@H](C)N(C)C(=O)[C@H](Cc2ccccc2)NC1=O`, the “activity, negative = inhibition” value is 25.9%.

Consider `Cc1cccc(N/C(N)=N/c2nc(C)cc(C)n2)c1`, for which the “activity, negative = inhibition” value is -35.4%.

For the molecule `CC(C)NC(=O)N1CCCC2(CCN(C(=O)c3ccncc3)CC2)C1`, the AC50 entry was “inactive”.

For the molecule `CCN1C(=O)[C@H]2[C@H]3[C@H](O)[C@H](O)C/C(=N/OC[C@@H](O)COCc4ccco4)[C@H]3CC[C@@H]2C1=O`, the activity, negative = inhibition was -33.5% [at 11.4 µM].

As to `C=CCNC(=O)c1cccn1-c1ccsc1C(=O)OC`, the “activity, negative = inhibition” value was -9.71%.

Take `Cc1cnc(CNc2ccnc(-c3cccnc3)n2)cn1`: the “activity, negative = inhibition” value was -6.65%.

For `CCCCCCCCN1C(=O)N(C)C(N(O)C(=O)NC)C1(C)C` (centres undefined), the AC50 is 7.08 µM (active).

`O=C(CN(CC1CCCO1)C(=O)CNS(=O)(=O)c1ccc(Cl)cc1)NCCc1ccccc1` (centres undefined): the AC50 is 31.6 µM (active).

Consider `O=c1[nH]c2cc(Cl)ccc2c(O)c1-c1ccc(Oc2ccccc2)cc1`, for which the “activity, negative = inhibition” value is 10.8%.

As to `Cc1nn(Cc2ccc(Cl)cc2)c(C)c1NC(=O)Cn1nc([N+](=O)[O-])c(Cl)c1C`, the “activity, negative = inhibition” value is 25.1%.

For `Cc1ccc(Cl)cc1N1CCN(S(=O)(=O)c2ccc3c(c2)OCCO3)CC1`, the AC50 was 3.98 µM (active).

`CON1C(=O)C(=O)N(OC)C2CCCCC21` (centres undefined): the “activity, negative = inhibition” value was 24.9%.

As for `CCC/C=C(\CCC)C(NS(=O)(=O)c1ccccc1)c1ccc(C(F)(F)F)cc1` (centres undefined), the AC50 was 7.94 µM (active).

As to `O=S(=O)(c1ccc(F)cc1)N1CC2CCCN2c2ccc(C(F)(F)F)cc21` (centres undefined), the AC50 was 2.24 µM (active).

Consider `COc1ccc(C(=O)[C@H](Br)[C@H](Br)C(=O)O)cc1`, for which the activity, negative = inhibition is -1.07% [at 11.4 µM].

For the molecule `CCCCN(CC)S(=O)(=O)c1ccc(C(=O)Nc2nnc(CSC)o2)cc1`, the “activity, negative = inhibition” value is -8.71%.

With `O=C1C(=O)N(c2cccc(Cl)c2)C(c2ccccc2[N+](=O)[O-])/C1=C(\O)c1ccccc1` (centres undefined), the AC50 was 20 µM (active).

Consider `CCc1c(O)c2c(c(O)c1C(C)=O)C(=O)c1c(cc(O)c(C(=O)O)c1C(=O)O)C2=O`, for which the activity, negative = inhibition was -9.38% [at 11.4 µM].

`COCCCNC(=O)C1CC(=O)N(CCc2ccc(OC)c(OC)c2)C1` (centres undefined): the “activity, negative = inhibition” value is -23.4%.

As for `Cc1nc2ccc3nc(NC(=O)c4ccc(S(=O)(=O)N5CCOCC5)cc4)sc3c2s1`, the “activity, negative = inhibition” value is -28.8%.

Take `Cc1cccc(C)c1NC(=O)C(c1ccc(Cl)cc1Cl)N1CCCCC1` (centres undefined): the AC50 is 15.8 µM (active).

Regarding `CCN(CC)CCN1c2ccccc2Sc2ccc3ccccc3c21`, the AC50 was 1 µM (active).

Consider `CNc1cc(-c2ccccc2CN(C)C)ncn1`, for which the “activity, negative = inhibition” value is 17.8%.

In the case of `Cc1cc(C)c(NC(=O)NC(=O)c2ccc(F)cc2)c(C)n1`, the AC50 result was “inactive”.

Turning to `C(=N\N1CCN(C2c3ccccc3-c3ccccc32)CC1)/c1cccnc1`, the AC50 is 0.251 µM (active).

For the molecule `O=S(=O)(c1ccccc1)N1CCC2(CC1)CN(C(c1ccccc1)c1ccccc1)C2`, the “activity, negative = inhibition” value is -6.26%.

In the case of `Cc1ccc(NC(=O)c2ccc(NCC3CCCO3)c([N+](=O)[O-])c2)cc1Cl` (centres undefined), the AC50 was 5.01 µM (active).

`N#Cc1ccccc1Sc1ccccc1N`: the AC50 is 2.82 µM (active).

In the case of `COc1ccc(N(C)C(=O)c2ccc3nc(-c4ccccc4)c(-c4ccccc4)nc3c2)cc1`, the AC50 was 8.91 µM (active).

Consider `COc1ccc(-c2cc(C(F)(F)F)n3nc(C(=O)N4CCCCC4)cc3n2)cc1`, for which the AC50 is 14.1 µM (active).

With `COc1ccc2nc(C)cc(SCC(=O)NNC(=O)COc3ccc(C)cc3)c2c1`, the AC50 is 3.16 µM (active).

`CS(=O)(=O)N1CCC2(CCN(C(=O)Nc3cccc(F)c3)CC2)CC1`: the “activity, negative = inhibition” value is 28.3%.

Consider `O=C(Nc1ccccc1)N1CCC2(CC1)CCN(S(=O)(=O)c1ccccc1)CC2`, for which the AC50 was 15.8 µM (active).

`O=C(c1ccc(Oc2ccc(C(F)(F)F)cn2)cc1)N1CCN(c2ccccc2)CC1`: the AC50 is 10 µM (active).

As for `Cc1cccc(C)c1NC(=S)NC(=O)CCc1ccccc1`, the AC50 was 3.55 µM (active).

As to `CCOC(=O)N1CCC(NC(=O)CSCc2cnn(-c3ccccc3)c2-n2cccc2)CC1`, the AC50 was 5.01 µM (active).

Take `CCc1ccccc1NC(=O)C(C)n1nc([N+](=O)[O-])c(Br)c1C` (centres undefined): the AC50 is 2.51 µM (active).

For the molecule `CSc1nnc(-c2sccc2OCc2ccccc2)n1C`, the AC50 is 17.8 µM (active).

`CN1CCN(c2ncc3nc(-c4cccs4)c(=O)n(C[C@H]4CCCO4)c3n2)CC1`: the “activity, negative = inhibition” value is -16.1%.

Regarding `C[C@]1(c2ccccc2)O[C@@H]2C[C@@H]3[C@@H]4CCC5=CC(=O)C=C[C@@]5(C)[C@]4(F)[C@H](O)C[C@]3(C)[C@@]2(C(=O)CO)O1`, the activity, negative = inhibition was -7.02% [at 11.4 µM].

For `Cc1ccc(NC(=O)c2nnn(-c3cc(C)cc(C)c3)c2N)cc1`, the AC50 was 3.98 µM (active).

With `O=C(CCOc1ccccc1)Nc1ccccc1`, the AC50 was 3.55 µM (active).

Consider `COc1ccc(C(=O)N2CCC[C@@]3(CCN(C(=O)NC(C)C)C3)C2)cc1`, for which the “activity, negative = inhibition” value was 13.2%.

Turning to `COc1ccc(S(=O)(=O)Nc2ccc(S(=O)(=O)N3CCCCC3)cc2)cc1C`, the AC50 was 2.82 µM (active).
